Assay results reported in PubChem BioAssay.
Records with an inconclusive call do not appear. Active and inactive are the calls of the source.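 Rule for the calls, unless noted: active = viability at or under a set limit in both replicates, limit being median viability minus 3 SD (cut at about 48% in these data, passing the limit was not always enough); inconclusive = at or under the limit in just one replicate; inactive = at or above the limit in both replicates.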

Columns and labels:
[1] = reducers of endogenous Her2 protein level, primary screen, SKBR3 breast tumor cells, AlphaScreen, ATP viability (AID 461;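 active = Her2 level under about 52% in both replicate screens, with viability over 70% of control, limit read from the data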;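 for Her2 level: lower value means less Her2 protein in the cells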;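 for viability: percent of carrier control wells set as 100% viability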); settings: 18-24 h, measured here: SKBR3 viability, ATP luminescence, at 10 µM
[2] = target: Receptor tyrosine-protein kinase erbB-2 (Homo sapiens) (UniProt P04626); assay: as above; settings: 18-24 h, at 10 µM, stronger effect = lower value
[3] = SK-BR-3 cell growth inhibitors, pilot screen, 24 h, human (AID 572;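 active = viability at or below 10% of carrier control in both of two separate runs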;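 note: compound exposure lasted between 18 and 24 h rather than exactly 24 h; 100% = carrier-treated control wells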); settings: SK-BR-3 viability, CellTiter-Glo luminescence, at 10 µM, stronger effect = lower value
[4] = HUVEC growth inhibition – cell-based, human, primary screen (AID 575;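 active = viability at or below 30% in both replicate assays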;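 note: 100% = median of untreated cell wells with 0.1% DMSO on each plate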); settings: HUVEC proliferation, CellTiter-Glo luminescence, 72 h; at 10 µM; stronger effect = lower value
[5] = growth inhibitors of H69AR lung tumor, primary screen, human, duplicate replicates (AID 580); settings: H69AR lung tumor cells viability, ATP luminescence, 72 h; at 10 µM; stronger effect = lower value;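 note: 100% = mean luminescence of untreated wells and 0% = no signal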
[6] = reversal of MRP1-mediated doxorubicin resistance, pilot screen, H69AR cells, doxorubicin co-treatment (AID 601;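 active = viability loss from added drug above about 55%, and viability with drug at most 40%, in both replicates, limit read from the data, passing the limit was not always enough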); settings: CellTiter-Glo, 72 h, at 10 µM; for differential viability (reversal): stronger effect = higher value
[7] = 384-well plate pilot, post-Golgi transport modulator project, inhibition of yeast transport mutant growth (AID 636; in the data active = inhibition above about 31%); settings: absorbance 615 nm, about 18 h, stronger effect = higher value
[8] = growth suppression of yeast trafficking mutant, preliminary HTS, modulators of trafficking downstream of Golgi apparatus project, 1536-format plate, OD 615 nm (AID 637; in the data active = inhibition above about 30%); settings: yeast transport mutant growth, absorbance 615 nm, 18 h; stronger effect = higher value
[9] = OD615 S. cerevisiae growth inhibition, permissive medium, pilot counter-assay, permissive growth control for S. cerevisiae lifespan shortening project (AID 705;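 active = growth inhibition above 25% in both replicates, a cutoff set 3 SD above the mean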); settings: OD615, 24 h, at 10 µM, stronger effect = higher value
[10] = Restrictive medium S. cerevisiae growth inhibition, OD615, pilot screen of yeast lifespan reduction project, restrictive growth control (AID 706;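 active = growth inhibition above a set limit, 3 SD over mean compound inhibition, in both replicates, cut at about 43% in these data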;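 note: modified DeaD lifespan yeast strain shifted to restrictive glucose medium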); settings: OD615, 48 h, at 10 µM, stronger effect = higher value
[11] = viability gain of MRP-1-high H69AR cells under doxorubicin, pilot screen, MRP-1 activator project, CellTiter-Glo, duplicate (AID 807;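 active = viability increase at or above a cutoff of the median across tested compounds plus 3 SD, cut at about 8.5% in these data, passing the limit was not always enough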;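 note: compound pretreatment 18-22 h then 72 h combined with doxorubicin; 0% = doxorubicin alone and 100% = vehicle without doxorubicin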); settings: H69AR viability with doxorubicin, CellTiter-Glo luminescence; at 10 µM; stronger effect = higher value
[12] = growth suppression of beta-catenin knockout HCT116, pilot screen, human colon tumor cells (AID 823;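 active = cell viability at or below a set limit in both duplicate runs, the limit being the all-compound median minus 4 SD, cut at about 23% in these data, passing the limit was not always enough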;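 note: 0% = wells killed by 20 µM Hyamine and 100% = untreated DMSO cell wells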); settings: CellTiter-Glo, 60 h, at 10 µM, stronger effect = lower value
[13] = growth suppression of PTEN-deleted HCT116, pilot screen, cell-based, HCT116 clonal line, CellTiter-Glo (AID 824;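 active = viability at or below 27.92% in each of two runs, the all-compound median minus 4 SD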;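 note: 0% = 20 µM Hyamine control and 100% = vehicle cell control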); settings: 60 h, at 10 µM, stronger effect = lower value
[14] = inhibitors of the yeast RAM network, pilot screen, dse1pr::URA3 reporter, 5-FOA selection (AID 869;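 active = inhibition over a set limit, the all-compound mean plus 3 SD, in both replicate runs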;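 note: 0% = DMSO wells with no growth and 100% = 10 µM 1-NA-PP1 with full growth; RAM network block rescues cells from 5-FOA so hits raise OD615 growth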); settings: S. cerevisiae dse1pr::URA3 5-FOA growth, OD615, 2 d; at 10 µM; stronger effect = higher value; strain carries analog-sensitive mutant Cbk1 kinase
[15] = RAM signaling pathway blockade in yeast – S. cerevisiae, Pdr1DBD-CYC8 efflux-inhibited sensitized strain, primary screen (AID 1298;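 active = RAM network inhibition above 8.4% in each of two replicates, 3 SD over the compound average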;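 note: 0% = DMSO untreated cells without growth and 100% = 10 µM 1-NA-PP1 full growth; higher means more yeast growth rescued from 5-FOA killing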); settings: S. cerevisiae cbk1-as DSE1-URA3 strain, 5-FOA growth OD615, 2 d; at 50 µM; stronger effect = higher value
[16] = H69AR cells + 2 uM doxorubicin, measured here: viability with 2 uM doxorubicin, stronger effect = lower value
[17] = H69AR cells, compound alone cytotoxicity

Chain of Receptor tyrosine-protein kinase erbB-2 (Homo sapiens) (P04626 whole entry, looked up): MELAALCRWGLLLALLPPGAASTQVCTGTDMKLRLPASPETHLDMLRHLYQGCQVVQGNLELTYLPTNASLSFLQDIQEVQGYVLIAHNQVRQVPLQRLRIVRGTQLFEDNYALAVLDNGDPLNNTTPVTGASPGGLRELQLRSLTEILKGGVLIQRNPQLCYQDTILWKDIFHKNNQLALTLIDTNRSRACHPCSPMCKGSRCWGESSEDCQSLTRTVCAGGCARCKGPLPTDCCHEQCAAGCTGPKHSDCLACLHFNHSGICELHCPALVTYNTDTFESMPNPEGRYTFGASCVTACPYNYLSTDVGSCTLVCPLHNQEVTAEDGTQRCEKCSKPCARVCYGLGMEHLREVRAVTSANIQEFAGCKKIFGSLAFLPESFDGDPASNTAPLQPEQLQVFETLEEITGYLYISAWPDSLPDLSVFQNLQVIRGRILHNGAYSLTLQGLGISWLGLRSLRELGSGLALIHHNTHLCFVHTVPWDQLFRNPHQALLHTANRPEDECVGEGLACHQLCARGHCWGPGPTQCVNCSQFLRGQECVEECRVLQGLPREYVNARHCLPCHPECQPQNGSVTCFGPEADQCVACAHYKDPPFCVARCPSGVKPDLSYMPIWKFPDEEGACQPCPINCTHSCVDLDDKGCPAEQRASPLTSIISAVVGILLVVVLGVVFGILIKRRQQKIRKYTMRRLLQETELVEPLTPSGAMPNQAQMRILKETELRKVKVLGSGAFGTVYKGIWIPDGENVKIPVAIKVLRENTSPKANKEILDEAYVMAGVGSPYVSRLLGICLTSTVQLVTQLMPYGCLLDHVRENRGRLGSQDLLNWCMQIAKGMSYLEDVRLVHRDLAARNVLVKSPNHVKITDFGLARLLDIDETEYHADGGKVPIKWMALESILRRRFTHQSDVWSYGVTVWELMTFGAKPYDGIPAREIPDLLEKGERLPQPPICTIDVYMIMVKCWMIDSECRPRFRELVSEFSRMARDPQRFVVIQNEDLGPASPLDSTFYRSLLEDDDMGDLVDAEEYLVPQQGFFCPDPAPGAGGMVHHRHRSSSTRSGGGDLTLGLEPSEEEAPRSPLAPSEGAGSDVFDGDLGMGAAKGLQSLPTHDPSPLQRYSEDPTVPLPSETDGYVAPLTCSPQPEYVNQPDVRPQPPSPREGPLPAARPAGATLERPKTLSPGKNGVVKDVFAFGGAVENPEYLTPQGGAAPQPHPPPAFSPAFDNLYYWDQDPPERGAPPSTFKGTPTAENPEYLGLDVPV

CC(=O)c1c(OC(=O)c2ccco2)c2ccccc2n1C
inactive: Her2 level [2] 102% | viability [3] 91% | viability [4] 74.6% | viability [5] 75.3% | differential viability (reversal) ([6]; H69AR cells + 2 uM doxorubicin) -8.43% | inhibition [7] -0.64% | inhibition [8] -8.83% | growth inhibition [9] -14.2% | growth inhibition [10] -7.23% | viability increase [11] -4.82% | viability [12] 75.1% | viability [13] 91.3% | inhibition [14] 0.15% | RAM network inhibition [15] 1.13%
91%: viability [1]
83.8%: viability [6, 16]
75.3%: viability [6, 17]

CCOC(=O)C1CCN(C(=O)CN(c2ccc(Cl)c(C(F)(F)F)c2)S(C)(=O)=O)CC1
92.1%: viability [6, 17]
102%: viability [6, 16]
inactive: Her2 level [2] 100% | viability [3] 112% | viability [4] 107% | viability [5] 92.1% | differential viability (reversal) ([6]; H69AR cells + 2 uM doxorubicin) -9.81% | inhibition [7] -0.65% | inhibition [8] -2.5% | growth inhibition [9] -11.9% | growth inhibition [10] -8.95% | viability increase [11] -3.24% | viability [12] 88.1% | viability [13] 84.7% | inhibition [14] -0.1% | RAM network inhibition [15] 0.63%
112%: viability [1]

CC(OC(=O)C1CC=CCC1C(N)=O)C(Cl)=C(Cl)Cl (stereo not given)
inactive: Her2 level [2] 105% | viability [3] 88% | viability [4] 80.8% | viability [5] 93.7% | differential viability (reversal) ([6]; H69AR cells + 2 uM doxorubicin) 7.14% | inhibition [7] 6.1% | inhibition [8] 1.31% | growth inhibition [9] -2.97% | growth inhibition [10] -1.67% | viability increase [11] 0.52% | viability [12] 103% | viability [13] 105% | inhibition [14] 0.055% | RAM network inhibition [15] 2.45%
93.7%: viability [6, 17]
88%: viability [1]
86.5%: viability [6, 16]

O=C1CN(c2nc3ccccc3n3cnnc23)CC(=O)N1CCc1ccccc1
102%: viability [6, 17]
inactive: Her2 level [2] 100% | viability [3] 91.5% | viability [4] 104% | viability [5] 102% | differential viability (reversal) ([6]; H69AR cells + 2 uM doxorubicin) 12% | inhibition [7] -0.38% | inhibition [8] -1.17% | growth inhibition [9] -6.92% | growth inhibition [10] -3.06% | viability increase [11] 0.25% | viability [12] 102% | viability [13] 95.9% | inhibition [14] 3.38% | RAM network inhibition [15] 5.88%
91.5%: viability [1]
90.2%: viability [6, 16]

CCn1c(SCC(=O)Nc2cccc(C)c2)nc2c(c1=O)SC(C)C2 (stereo not given)
76.7%: viability [6, 17]
90%: viability [1]
inactive: Her2 level [2] 88% | viability [3] 90% | viability [4] 99% | viability [5] 76.7% | differential viability (reversal) ([6]; H69AR cells + 2 uM doxorubicin) 3.39% | inhibition [7] -3.07% | inhibition [8] -0.67% | growth inhibition [9] -3.52% | growth inhibition [10] -4.62% | viability increase [11] -3.09% | viability [12] 95.1% | viability [13] 88.9% | inhibition [14] 2.52% | RAM network inhibition [15] 10.2%
73.3%: viability [6, 16]

COc1ccc(-c2nc(CSCC(=O)N3CCc4ccccc4C3)c(C)o2)cc1OC
92.4%: viability [6, 16]
inactive: Her2 level [2] 69.5% | viability [3] 88.5% | viability [4] 93.8% | viability [5] 92.6% | differential viability (reversal) ([6]; H69AR cells + 2 uM doxorubicin) 0.215% | inhibition [7] -0.38% | inhibition [8] -0.5% | growth inhibition [9] 13.3% | growth inhibition [10] 33.4% | viability increase [11] -3.15% | viability [12] 93.9% | viability [13] 89.8% | inhibition [14] -0.395% | RAM network inhibition [15] 3.92%
88.5%: viability [1]
92.6%: viability [6, 17]

Cc1cc(C)cc(N(CC(=O)NC2CCC(C)CC2)S(=O)(=O)c2c(C)noc2C)c1 (stereo not given)
88.1%: viability [6, 17]
83.8%: viability [6, 16]
inactive: Her2 level [2] 101% | viability [3] 104% | viability [4] 94% | viability [5] 88.1% | differential viability (reversal) ([6]; H69AR cells + 2 uM doxorubicin) 4.2% | inhibition [7] -3.59% | inhibition [8] -5.67% | growth inhibition [9] -23.2% | growth inhibition [10] -18.5% | viability increase [11] -1.82% | viability [12] 97.5% | viability [13] 94.9% | inhibition [14] 2.36% | RAM network inhibition [15] 11.3%
104%: viability [1]

CCOC(=O)N1CCC(Nc2ncnc3c2cnn3-c2ccc(C)cc2C)CC1
72.7%: viability [6, 17]
86%: viability [1]
30.2%: viability [6, 16]
inactive: Her2 level [2] 78.5% | viability [3] 86% | viability [4] 83.4% | viability [5] 72.7% | differential viability (reversal) ([6]; H69AR cells + 2 uM doxorubicin) 42.5% | inhibition [7] -4% | inhibition [8] 1.5% | growth inhibition [9] 5.81% | growth inhibition [10] -2.8% | viability increase [11] -6.54% | viability [12] 70.2% | viability [13] 67.4% | inhibition [14] 0.78% | RAM network inhibition [15] 1.71%

COc1ccc(NC(=O)C2CCCN(S(=O)(=O)c3cccc4cccnc34)C2)cc1OC (stereo not given)
67.5%: viability [6, 17]
82%: viability [1]
inactive: Her2 level [2] 106% | viability [3] 82% | viability [4] 75.4% | viability [5] 67.5% | differential viability (reversal) ([6]; H69AR cells + 2 uM doxorubicin) -6.73% | inhibition [7] -4.13% | inhibition [8] 1.67% | growth inhibition [9] -1.21% | growth inhibition [10] 0.31% | viability increase [11] -2.32% | viability [12] 80.3% | viability [13] 78.6% | inhibition [14] 2.09% | RAM network inhibition [15] 2.55%
74.2%: viability [6, 16]

CC(=O)Nc1cc(N2C(=O)CCC2=O)ccc1Cl
90.5%: viability [6, 16]
103%: viability [6, 17]
93%: viability [1]
inactive: Her2 level [2] 97% | viability [3] 93% | viability [4] 110% | viability [5] 103% | differential viability (reversal) ([6]; H69AR cells + 2 uM doxorubicin) 12.4% | inhibition [7] 0.4% | inhibition [8] 6.45% | growth inhibition [9] -10.2% | growth inhibition [10] -12.5% | viability increase [11] -1.29% | viability [12] 102% | viability [13] 103% | inhibition [14] 1.19% | RAM network inhibition [15] 1.88%
